Reference: PubChem BioAssay (NCATS)
Calls of active or inactive are those of the source. Calls come from the whole dose curve.

What was measured:
Assay in all cases: Confirmatory Screen for Target Class Profiling of Small Molecule Inhibitors of Methyltransferases (AID 1745852); for activity change, negative = inhibition: % is set by controls: 0 for no effect and ±100 for the full control effect
[1] = biological target: Catechol O-methyltransferase (Homo sapiens) (UniProt P21964); details: MTase-Glo luminescence, SAH detection, recombinant enzyme; measured here: COMT max response; stronger effect = lower value
[2] = biological target: Guanidinoacetate N-methyltransferase (Homo sapiens) (UniProt Q14353); details: activity change, negative = inhibition: at 57.3 µM (top of the series) unless noted
[3] = biological target: Nicotinamide N-methyltransferase (Homo sapiens) (UniProt P40261); details: MTase-Glo luminescence, SAH detection, recombinant enzyme; measured here: NNMT max response; stronger effect = lower value
[4] = biological target: Phenylethanolamine N-methyltransferase (Homo sapiens) (UniProt P11086); details: MTase-Glo luminescence, SAH detection, recombinant enzyme; measured here: PNMT max response; stronger effect = lower value
Potency is the fitted concentration of half-maximal effect.

Sequence of Catechol O-methyltransferase (Homo sapiens) (P21964 whole entry, looked up): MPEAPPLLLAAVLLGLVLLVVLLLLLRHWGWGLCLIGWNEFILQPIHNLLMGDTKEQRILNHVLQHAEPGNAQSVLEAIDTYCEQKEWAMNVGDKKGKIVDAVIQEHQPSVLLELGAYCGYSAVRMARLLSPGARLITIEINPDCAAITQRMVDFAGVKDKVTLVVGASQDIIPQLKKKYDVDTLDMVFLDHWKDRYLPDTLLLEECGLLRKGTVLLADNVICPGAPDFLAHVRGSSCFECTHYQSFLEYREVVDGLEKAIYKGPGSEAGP
Sequence of Nicotinamide N-methyltransferase (Homo sapiens) (P40261 whole entry, looked up): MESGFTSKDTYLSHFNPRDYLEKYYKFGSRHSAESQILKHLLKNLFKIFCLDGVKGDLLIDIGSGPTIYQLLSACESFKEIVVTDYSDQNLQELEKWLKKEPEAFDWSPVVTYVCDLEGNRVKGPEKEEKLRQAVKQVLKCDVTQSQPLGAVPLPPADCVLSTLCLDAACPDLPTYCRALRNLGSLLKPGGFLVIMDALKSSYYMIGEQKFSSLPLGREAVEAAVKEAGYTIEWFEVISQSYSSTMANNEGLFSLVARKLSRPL
Sequence of Phenylethanolamine N-methyltransferase (Homo sapiens) (P11086 whole entry, looked up): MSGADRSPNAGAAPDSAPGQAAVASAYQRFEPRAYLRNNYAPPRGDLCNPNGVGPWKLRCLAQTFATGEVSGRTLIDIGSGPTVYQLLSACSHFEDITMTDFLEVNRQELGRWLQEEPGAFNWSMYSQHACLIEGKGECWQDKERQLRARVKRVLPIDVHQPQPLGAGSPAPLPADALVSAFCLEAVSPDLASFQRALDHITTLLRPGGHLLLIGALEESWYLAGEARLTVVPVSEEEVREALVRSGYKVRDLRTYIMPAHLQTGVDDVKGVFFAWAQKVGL

Structure (SMILES) | activity [1] | activity change, negative = inhibition [2] | activity [3] | activity [4] | Potency [2]
O=C1c2ccccc2C(=O)c2cc(S(=O)(=O)N(CCO)CCO)ccc21 | -23% | 2.27% | -1.51% | -73.8% | –
CC(CNC(=O)c1nnn2c1c(=O)[nH]c1cc(F)ccc12)c1ccccc1 (stereo not drawn) | -11.1% | – | -18.2% | -15.8% | 271 nM (active)
